In the supplement of paper PMC10646978:
± gives the standard deviation.

How the values were obtained:
Conditions in all cases: modulator concentration 10 µM
[1] = test system: RAW-Dual (murine macrophage reporter line); test: NF-kB reporter (SEAP) activity fold change vs agonist alone; higher = enhanced NF-kB activity
Procedure, shortened: (§1)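 In 384-well plates holding 50 000 RAW-Dual murine macrophage reporter cells per well, compound at 10 μM final was pre-incubated for 1 hour at 37 °C, after which a PRR agonist was added overnight. Supernatant SEAP read with QUANTI-Blue at 620 nm absorbance reported NF-κB, and Lucia luciferase read with QUANTI-Luc luminescence reported IRF. Fold change values come from dividing each reporter signal by the mean of agonist-only control wells on the same plate, averaged over replicate plates with propagated errors.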

[2] = test system: RAW-Dual (murine macrophage reporter line); test: IRF reporter (Lucia luciferase) activity fold change vs agonist alone; higher = enhanced IRF activity
Procedure, shortened: as §1

[3] = test system: RAW-Dual (murine macrophage reporter line); test: viability score (confluency relative to resting cells, overnight) (fraction); higher = more viable, active = viable (0.7 or more)
Procedure, shortened: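 Overnight exposure to 10 μM final compound was carried out on RAW-Dual macrophages in 384-well plates. IncuCyte software generated two confluency masks over all wells imaged with IncuCyte. The viability score gives confluency in relation to resting cells. A compound met the cutoff if each mask exceeded 70% of resting cells.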

[4] = agonist: CpG ODN 1826 0.5 ug/mL

SMILES	NF-kB reporter [1, 4]	NF-kB reporter ([1]; agonist: LPS 0.1 ug/mL)	NF-kB reporter ([1]; agonist: MPLA […])	IRF reporter ([2]; agonist: 3'3'-cGAMP 10 ug/mL)	IRF reporter ([2]; agonist: LPS 0.1 ug/mL)	IRF reporter ([2]; agonist: MPLA […])	viability score [3]
O=[N+]([O-])c1ccc(Cl)c(C=Nc2cccc3c(N=Cc4cc([N+](=O)[O-])ccc4Cl)cccc23)c1	0.841 ± 0.047	1.07 ± 0.078	0.988 ± 0.086	0.816 ± 0.05	1.56 ± 0.1	1.26 ± 0.13	1 (active)
COC(=O)CNC(c1ccccc1)c1cc(Br)ccc1NC(=O)c1ccccc1 (stereo not drawn)	1.06 ± 0.18	1.03 ± 0.12	1.33 ± 0.21	1.06 ± 0.035	1.16 ± 0.13	1.63 ± 0.19	1.01 (active)
CC(C)CN(CC(O)C(Cc1ccccc1)NC(=O)OC1COC2OCCC12)S(=O)(=O)c1ccc(N)cc1 (stereo not drawn) [Prestw-1802]	1.53 ± 0.34	1.52 ± 0.14	1.84 ± 0.15	0.872 ± 0.069	0.827 ± 0.22	0.953 ± 0.14	0.981 (active)
COc1ccc(-c2[nH]c(-c3ccccc3)nc2SCC(=O)NC2CCCC2)cc1	0.875 ± 0.061	1.07 ± 0.069	1.64 ± 0.11	0.892 ± 0.03	1.09 ± 0.095	1.11 ± 0.1	1 (active)
Cc1cccc(C)c1OCC(=O)N[C@@H](Cc1ccccc1)[C@@H](O)C[C@H](Cc1ccccc1)NC(=O)[C@H](C(C)C)N1CCCNC1=O	0.665 ± 0.082	0.889 ± 0.058	1.24 ± 0.12	0.67 ± 0.04	1.2 ± 0.071	1.37 ± 0.12	1.02 (active)
Clc1cccc(C=Nc2ccc(N=Cc3cccc(Cl)c3Cl)cc2)c1Cl	0.979 ± 0.081	1.08 ± 0.07	1 ± 0.04	0.815 ± 0.059	1.05 ± 0.056	1.09 ± 0.12	1 (active)
Cc1ccc(COc2ccc3c(C)c(C)c(=O)oc3c2C)cc1	0.785 ± 0.067	0.84 ± 0.043	1 ± 0.098	0.761 ± 0.041	1.32 ± 0.1	1.53 ± 0.13	0.984 (active)
N#Cc1c(-n2ncnc2-c2cccc([N+](=O)[O-])c2)sc2c1CCCC2	0.954 ± 0.063	1.05 ± 0.085	0.932 ± 0.073	0.932 ± 0.033	1.46 ± 0.12	1.2 ± 0.15	1 (active)
Nc1nc(NC2CC2)c2ncn([C@H]3C=C[C@@H](CO)C3)c2n1.Nc1nc(NC2CC2)c2ncn([C@H]3C=C[C@@H](CO)C3)c2n1.O=S(=O)(O)O	1.1 ± 0.26	1.02 ± 0.057	1.04 ± 0.093	0.864 ± 0.065	1.2 ± 0.15	1.07 ± 0.12	0.791 (active)
N#Cc1c(N=Cc2ccc(O)cc2)sc2c1CCCC2	0.688 ± 0.055	0.94 ± 0.069	0.979 ± 0.11	0.713 ± 0.049	1.17 ± 0.22	1.23 ± 0.24	0.997 (active)
CCOc1cc([C@@H](CS(C)(=O)=O)N2C(=O)c3cccc(NC(C)=O)c3C2=O)ccc1OC	2.72 ± 0.66	0.969 ± 0.058	1.69 ± 0.15	1.01 ± 0.048	1.05 ± 0.12	1.14 ± 0.15	0.977 (active)
NCCCC(=O)O	1.18 ± 0.28	0.974 ± 0.1	1.01 ± 0.083	0.981 ± 0.04	1.3 ± 0.19	1.3 ± 0.14	0.995 (active)
COc1ccc(NC(=O)CN(c2ccc(F)cc2)S(C)(=O)=O)c(OC)c1	0.872 ± 0.073	0.896 ± 0.067	1.05 ± 0.099	0.921 ± 0.042	1.23 ± 0.089	1.35 ± 0.14	0.999 (active)
CN1CCN(CCOc2cc(OC3CCOCC3)c3c(Nc4c(Cl)ccc5c4OCO5)ncnc3c2)CC1	0.135 ± 0.02	1.48 ± 0.29	1.99 ± 0.11	0.395 ± 0.012	0.597 ± 0.13	0.983 ± 0.17	0.886 (active)
